Assay results as given in PubChem BioAssay AID1861 (The Scripps Research Institute Molecular Screening Center, 2009).
Hit rate of the full screen: of about 290,000 compounds, about 3,100 (1.1%) were called active. Many of the other results were omitted from the sample, so actives are more common in it than they were. Values without a mark were called inactive. Rule as the data show it: active = inhibition above about 16% (passing the limit was not always enough); inactive = the rest.

target: Neuropeptides B/W receptor type 1 (Homo sapiens) (UniProt P48145); test: blockers of human neuropeptide B/W receptor 1 – cell-based, fluorescence, single concentration, primary screen (AID 1861); settings: GPR7-expressing cells, fluorescence antagonist assay; at 4.4 µM; active compounds read high;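 also: cells stimulated with the agonist NPW; 0% = agonist with vehicle and 100% = vehicle without agonist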
Sequence (P48145 whole entry, looked up): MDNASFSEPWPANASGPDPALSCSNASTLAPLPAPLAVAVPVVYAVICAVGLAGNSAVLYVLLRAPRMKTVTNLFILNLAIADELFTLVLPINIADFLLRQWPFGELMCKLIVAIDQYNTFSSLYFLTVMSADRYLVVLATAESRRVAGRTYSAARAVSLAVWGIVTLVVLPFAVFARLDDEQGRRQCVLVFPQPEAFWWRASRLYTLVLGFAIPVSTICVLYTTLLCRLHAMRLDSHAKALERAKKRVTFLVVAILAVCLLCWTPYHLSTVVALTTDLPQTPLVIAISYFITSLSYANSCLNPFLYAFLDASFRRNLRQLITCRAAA

Q: For `COc1ccc(N(CC(=O)NCCSCc2cccc(Cl)c2)S(C)(=O)=O)cc1`, which inhibition is on record?
A: -4.13%

Q: With `Cc1cc(S(=O)(=O)c2cc3ccc(O)c(C)c3oc2=O)ccc1F` as the molecule, how does the inhibition read?
A: -15%

Q: With `CCOC(=O)C1(Cc2ccccc2C(F)(F)F)CCN(C(=O)c2cc(C)n(C)n2)CC1` as the molecule, how does the inhibition read?
A: -2.9%

Q: How did the inhibition turn out when `CCN1CCN(c2ccc([N+](=O)[O-])cc2C(=O)c2ccc(Cl)cc2)CC1` was run?
A: 32.3% (active)

Q: For `O=C(CN1CCC(NC(=O)Nc2ccccc2)CC1)Nc1cccc([N+](=O)[O-])c1`, which inhibition is on record?
A: -1.48%

Q: How did the inhibition turn out when `O=C(CN(C(=O)CNC(=O)c1cccs1)c1cccc(F)c1)NC1CCCCC1` was run?
A: 7.46%

Q: For `Clc1ccc(N/N=C/c2cccs2)nn1`, which inhibition is on record?
A: -9.79%

Q: `CCc1nc(Nc2ccc(NC(C)=O)cc2)c2oc3ccccc3c2n1` was tested. Which inhibition did it give?
A: -6.65%

Q: For `CCCOc1cccc(C(=O)Nc2ccccc2C(=O)N2CCN(C)CC2)c1`, which inhibition is on record?
A: -9.32%

Q: `Cc1ccc2[nH]cc(CCNC(=O)C3CCCCC3)c2c1` was tested. Which inhibition did it give?
A: -3.83%

Q: Which inhibition does the source give for `COc1ccccc1C(c1nnnn1C(C)(C)C)N1CCN(Cc2ccccc2)CC1` (stereo unspecified) here?
A: 10.7%

Q: Which inhibition does the source give for `CCC(Cc1ccccc1)NC(=O)C1CCCCC1` (stereo unspecified) here?
A: -7.32%

Q: How did the inhibition turn out when `O=C(CN1C(=O)/C(=C/c2ccccc2F)Sc2ccccc21)NCc1cccnc1` was run?
A: 40.7% (active)

Q: Which inhibition does the source give for `Cc1ccc(F)cc1NC(=O)c1ccc2c(c1)OCO2` here?
A: -15.9%

Q: `O.O.O.O=S(=O)([O-])OC[C@H]1O[C@@H](O[C@]2(COS(=O)(=O)[O-])O[C@H](OS(=O)(=O)[O-])[C@@H](OS(=O)(=O)[O-])[C@@H]2OS(=O)(=O)[O-])[C@H](OS(=O)(=O)[O-])[C@@H](OS(=O)(=O)[O-])[C@@H]1OS(=O)(=O)[O-].[Al]` was tested. Which inhibition did it give?
A: -11%

Q: `Cc1ccc(CNC(=O)C2CCN(S(=O)(=O)c3ccc4nc5c(c(C(=O)O)c4c3)CC(C)CC5)CC2)cc1` (stereo unspecified) was tested. Which inhibition did it give?
A: 27.2% (active)

Q: `COc1ccc(CCNS(=O)(=O)c2cc3c(cc2C)NC(=O)CO3)cc1OC` was tested. Which inhibition did it give?
A: -11.3%

Q: Which inhibition does the source give for `CCC(C(=O)OCC(=O)Nc1ccc(C(=O)Nc2ccc(OC)cc2)cc1)c1ccccc1` (stereo unspecified) here?
A: 0.99%

Q: Which inhibition does the source give for `Cc1occc(=O)c1OCc1c(Cl)cccc1Cl` here?
A: -7.63%

Q: `N=c1n(CCc2ccccc2)c2ccccc2n1Cc1ccccc1F` was tested. Which inhibition did it give?
A: 21.8% (active)

Q: `CN1CCN(CCNC(=O)Nc2ccc([N+](=O)[O-])cc2)CC1` was tested. Which inhibition did it give?
A: 1.21%

Q: For `Cc1ccccc1CN1C[C@@H]2C[C@@H](c3ccc4nsnc4c3)N3CCC[C@@]23C1=O`, which inhibition is on record?
A: -4.53%

Q: How did the inhibition turn out when `CCN(CC)CCN(C(=O)c1ccc(S(=O)(=O)N2CCOCC2)cc1)c1nc2cc3c(cc2s1)OCCO3` was run?
A: -11.1%

Q: `Cc1ccc(NC(=S)NCCc2ccc(Cl)cc2)c(C)c1` was tested. Which inhibition did it give?
A: -19.2%

Q: Which inhibition does the source give for `CC(=O)NNC(=O)c1csc(Cc2c(Cl)sc3ccc(Cl)cc23)n1` here?
A: 0.26%

Q: `COc1ccc(-c2cn(-c3ccc(OC)cc3)c(=S)[nH]2)cc1` was tested. Which inhibition did it give?
A: 10.2%
